In the library only some 8.9% were active in any assay of this set; here they are far more common.
IMPase Li inh – IMPase inhibition in cells with lithium potentiation; Potency, µM (top dose mostly 59.4 µM), for the others: at the highest dose activity, negative = IMPase inhibition, usual class: inhibitors; 210,000 compounds, 0.35% hits; CHO-M1 cells, IP1 TR-FRET (IP-One), carbachol + lithium;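 also: IP1 builds up when IMPase is blocked and the TR-FRET signal falls; potency is read from the fitted curve at half-maximal effect; plate controls were basal vehicle for no effect and high inhibitor control for full effect; nearly all actives have a fitted effect of over 50% in size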
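Lithium-sensitised IP1 accumulation assay; M1-expressing CHO cells treated 30 min at 37C with compound. Competitive antibody detection by time-resolved FRET followed a 10 min room-temperature lysis step.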
ALDH1A1 block – blocks purified human ALDH1A1 activity; P00352; AID 1030; Purified ALDH1A1, NADH fluorescence, propionaldehyde substrate; Potency, µM (doses to about 75.3 µM), for the others: top-dose activity, negative = inhibition, usual class: inhibitors; 220,000 compounds, 7.3% hits; active = well fitted inhibition curve with a large enough effect, not every such curve was filed as active; inconclusive = small, poorly fitted or top-dose-only effect, or another doubt; inactive = no such curve, though single readings can be large or run the other way;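 also: potency is read from the fitted curve at half-maximal effect; plate controls were no enzyme wells and a reference inhibitor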
NPSR antagonist – neuropeptide S receptor (human) antagonism, cAMP. Q6W5P4. CHO-NPSR cells, cAMP TR-FRET, antagonist mode. Potency, µM (doses to about 38.3 µM), for inactives: top-dose activity change, negative = inhibition, usual class: inhibitors. 220,000 compounds, 1% hits. AID 1461; also: potency is read from the fitted curve at half-maximal effect; nearly all actives have a fitted effect of over 50% in size
12-hLO inh – blocks human 12-lipoxygenase activity. P18054. purified 12-hLO, xylenol orange hydroperoxide absorbance. Potency, µM (doses to about 57.1 µM), for the others: at the top dose activity change, negative = inhibition, actives largely listed as inhibitors. 150,000 compounds, 0.12% hits; also: potency is read from the fitted curve at half-maximal effect; nearly all actives have a fitted effect of over 55% in size
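Lipoxygenase turnover measured by absorbance at 573 and 405 nm after Fe-XO development. Human 12hLO 150 nM, arachidonate 40 uM, pH 7.0 Hepes buffer with detergent; 15 min compound preincubation, 30 min reaction.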
HPGD inh – HPGD (human) dehydrogenase inhibition. P15428. purified HPGD, NADH fluorescence kinetic, PGE2 substrate. Potency, µM, without a hit: at the top dose activity change, negative = inhibition, hits mostly inhibitors. 150,000 compounds, 4.3% hits. AID 894; active = well fitted inhibition curve with a large enough effect, not every such curve was filed as active; inconclusive = small, poorly fitted or top-dose-only effect, or another doubt; inactive = no such curve, though single readings can be large or run the other way; also: potency is read from the fitted curve at half-maximal effect
Target sequence (P15428 whole entry, looked up): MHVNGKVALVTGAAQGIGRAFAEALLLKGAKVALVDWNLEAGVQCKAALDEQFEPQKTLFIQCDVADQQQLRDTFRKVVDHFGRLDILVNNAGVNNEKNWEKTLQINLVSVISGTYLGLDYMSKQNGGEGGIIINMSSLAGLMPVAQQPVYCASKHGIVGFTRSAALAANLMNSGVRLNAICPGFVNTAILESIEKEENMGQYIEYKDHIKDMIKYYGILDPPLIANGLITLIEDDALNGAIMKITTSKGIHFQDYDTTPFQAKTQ
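20 nM HPGD preincubated 15 min at room temperature with compound in 50 mM Tris-HCl pH 8, 0.01% Tween 20. Started with 1 mM NAD+ and 30 uM prostaglandin E2; NADH fluorescence (360/450 nm) read 5 times over 30-s intervals, last minus first.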
IMPase cell inh – membrane-permeable compound that blocks inositol monophosphatase | CHO-M1 cells, IP1 accumulation, HTRF TR-FRET ratio | 120,000 tested, under 10 active | inhibition (IP1 accumulation), % at 46.1 µM | P97697; active = well fitted curve in the direction sought with a large enough effect in the signal ratio, not every such curve was filed as active; inconclusive = small, poorly fitted or top-dose-only effect, or a change in a side signal; inactive = no such curve, though single readings can be large or run the other way; the % refers to the signal ratio;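 also: cells stimulated with carbachol in lithium chloride buffer; plate controls were DMSO basal wells for no effect and reference inhibitor wells for full effect; higher means more IMPase inhibition seen as more IP1 and lower FRET ratio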
Target sequence (P97697 whole entry, looked up): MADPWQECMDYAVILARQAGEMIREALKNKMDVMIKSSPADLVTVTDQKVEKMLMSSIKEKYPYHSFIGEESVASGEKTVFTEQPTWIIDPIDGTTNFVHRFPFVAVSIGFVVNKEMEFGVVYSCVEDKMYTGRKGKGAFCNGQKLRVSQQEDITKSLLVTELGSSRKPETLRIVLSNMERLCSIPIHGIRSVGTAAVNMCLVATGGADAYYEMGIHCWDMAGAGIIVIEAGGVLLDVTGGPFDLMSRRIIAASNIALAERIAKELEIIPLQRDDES
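Measured: the HTRF emission ratio (665/620 nm) plus the 620 nm donor channel, each fitted to the Hill equation to give AC50. Cells were CHO-M1 given compounds up to 46 uM and a 30 min carbachol stimulation at 37C.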
An asterisk follows results filed as active; ? = inconclusive; · = not tested or not shown; [ ] = dose if it differs, or a comment. Unless noted, calls follow the shape of the dose curve; as a rule, active = well fitted curve in the direction sought with a large enough effect; inconclusive = small, poorly fitted or top-dose-only effect, or another doubt; inactive = no such curve, though single readings can be large; an effect the other way counts as inactive or inconclusive. Unless noted, % is scaled to controls: 0 for no effect and ±100 for the full control effect.

SMILES | IMPase Li inh | ALDH1A1 block | NPSR antagonist | 12-hLO inh | HPGD inh | IMPase cell inh
COc1ccccc1N1CCN(CCCNC(=O)Nc2ccccc2C)CC1 | 4%[38.3 µM] | 7% | 4%[46.1 µM] | 0% | 1% | 1
COc1cc(C)c2c(c1C=O)Oc1c(c(C)c(O)c3c1C(O)OC3=O)OC2=O (stereo unspecified) | -1% | -14% | -18% | -10% | 20µM* | ·
CC1(C)NC(=O)N(CC(O)COc2ccccc2-c2ccccc2)C1=O (stereo unspecified) | 1%[38.3 µM] | 0% | 13%[7.67 µM] | -6% | -5% | 5
O=C(Nc1ccccc1Cl)c1cc(S(=O)(=O)N2CCCC(C(=O)O)C2)ccc1F (stereo unspecified) | -28%[38.3 µM] | 22µM* | -9%[46.1 µM] | -5% | -23% | 9
CCCCNS(=O)(=O)c1ccc2nc(-c3cccnc3)cc(C(=O)NCCCN(CC)CC)c2c1 | 18% | -3% | -6% | · | · | ·
Oc1ccc(/C=N/NC(=S)NCC2CCCO2)cc1 (stereo unspecified) | 23%[38.3 µM] | -4% | -9%[46.1 µM] | 0% | -7% | 2
O=C(NCC1CCCO1)c1nc2c(nnn2Cc2ccc(F)cc2)c(=O)[nH]1 (stereo unspecified) | -5%[38.3 µM] | 1% | 1%[46.1 µM] | -2% | 14µM* | -7
COc1ccc(-c2nn(-c3ccccc3)cc2/C=N/N=C(N)N)cc1OC | 10% | 5% | -18% | -2% | -21% | ·
COc1ccc(-n2c(SCC(=O)NCCC(C)C)nc3ccsc3c2=O)cc1 | -10%[38.3 µM] | 20µM* | -16%[46.1 µM] | -7% | ? | ?
CCn1c(SCC(=O)c2c[nH]c3ccccc23)nc2cc(S(=O)(=O)N3CCOCC3)ccc21 | -11% | ? | -25% | 1% | -20% | ·
O=C(C1=C(O)C(=O)N(CCc2ccccc2)C1c1ccncc1)c1cc2ccccc2o1 (stereo unspecified) | 4.5µM* | 19µM* | -47% | · | · | ·
COc1cccc(-n2ccnc2SCC(=O)Nc2cc(OC)ccc2OC)c1 | 1%[38.3 µM] | 1% | -18%[46.1 µM] | -1% | -14% | -1
Cc1ccc(NC(=O)c2c([N+](=O)[O-])c(C(C)(C)C)nn2C)c(C)c1 | 5% | -5% | 4% | 0% | -3% | ·
CCN(c1ccccc1)S(=O)(=O)c1cc(C(=O)Nc2ccc(Br)cc2)ccc1F | 16% | 28µM* | -46% | -8% | ? | ·
O=C(CCN1C(=O)c2ccccc2S1(=O)=O)Nc1ccc2c(c1)OCCO2 | -7%[38.3 µM] | 6.3µM* | -8%[46.1 µM] | 0% | -16% | -1
COCCNC(=O)CN1c2ccccc2CC1C (stereo unspecified) | 21%[38.3 µM] | ? | -4%[46.1 µM] | -9% | -17% | 7
CCOC(=O)C(=CNc1cc(C)nn1-c1ccccc1)C(=O)OCC | -14%[38.3 µM] | 12% | -26%[46.1 µM] | -6% | -7% | -1
Cc1cccc(C)c1NC(=O)CN1C(=O)S/C(=C\c2cccn2-c2cccc(C(=O)O)c2)C1=O | -11%[38.3 µM] | 4% | -3%[46.1 µM] | -8% | -22% | -12
O=C(COC(=O)c1cccc(C(F)(F)F)c1)NCc1ccc(Cl)cc1 | -1% | 17% | 14% | -2% | 14µM* | ·
O=C(CCCOc1ccc(Cl)cc1)NCC1CCCO1 (stereo unspecified) | -2%[38.3 µM] | ? | 6%[46.1 µM] | 3% | 14µM* | -2
Cc1sc(-n2c(C)ccc2C)c(C#N)c1C | -3%[38.3 µM] | 22µM* | -23%[46.1 µM] | -5% | 18µM* | 6
CCc1ccc(NC(=O)CSc2nnc(Cc3cccn3C)n2-c2ccc(OC)cc2)cc1 | 27%[38.3 µM] | ? | -29%[46.1 µM] | -3% | -9% | 2
CC(=O)c1ccc(N2CCN(C(=O)c3cc4c(s3)CCCC4)CC2)cc1 | 17% | 22µM* | -43% | · | · | ·
COC(CNC(=O)c1cc(C(=O)c2c(-c3c(Cl)cccc3Cl)noc2C)c[nH]1)OC | -14%[38.3 µM] | 10µM* | -23%[46.1 µM] | 0% | -22% | 6
O=C(CSc1ccccc1C(=O)O)c1ccc([N+](=O)[O-])cc1 | 0% | 16µM* | -17% | · | · | ·
CCOc1ccc(NC(=O)CSc2nc3ccccc3c(=O)n2CCCC(=O)NCCCN2CCCC2=O)cc1 | -4% | 7.9µM* | -23% | · | · | ·
O=C(COC(=O)/C=C/c1ccc(Br)o1)Nc1ccccc1F | -10% | 14µM* | -14% | · | · | ·
CC1CCCCN1C(=O)CCn1c(=S)oc2ccccc21 (stereo unspecified) | · | ? | -7% | · | · | ·
O=C(O)c1cc(NN=Nc2ccc(Br)cc2)cc([N+](=O)[O-])c1 | · | 6.3µM* | 33% | · | · | ·

Compound activity from PubChem.
